# Sampled rows, rich in hits. Any-hit rate of the full collection: about 6.7%.
# Pf Dd2 inh: P. falciparum Dd2 growth inhibitors, primary screen, SYBR Green fluorescence, single dose replicates. 72 h; active compounds read low. activity change, % at 10 µM. hit rate 2.3% among 94,000. AID 1159554, 2015; in the data active = activity change below about -80%; inconclusive = no clear call, values can overlap the other calls
# C diff growth: C. difficile growth inhibitors, primary screen, HTS; Clostridium difficile clinical isolate growth, OD600, 24 h; active compounds read low; growth activity, negative = inhibition, % at 16 µg/mL (by protocol); hit rate 0.25% among 86,000;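 active = mean growth activity at or below -80% and every replicate also at or below -80%; inconclusive = mean at or below -80% but some replicate above -80%; inactive = mean growth activity above -80%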;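 note: 0% = DMSO wells and -100% = levofloxacin 16 µg/mL wells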
# T cruzi growth-1: T. cruzi intracellular proliferation inhibitors, primary screen, cell-based, beta-gal Tulahuen parasites, NIH3T3 host, luminescence; hit rate 5.9% among 77,000; inhibition, % at 8.34 µM; AID 624255, 2012; T. cruzi beta-gal in NIH3T3, GalScreen luminescence, 90 h;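 active = mean inhibition above about 93%, with at least 55% of replicates each passing it, limit read from the data, passing the limit was not always enough; inconclusive = only one of those two conditions holds; inactive = neither condition holds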
# T cruzi growth-2: T. cruzi intracellular proliferation inhibitors, confirmation, cell-based, NIH3T3 host, beta-gal parasite, luminescence, cherry-pick | shares compounds with T cruzi growth-1 | T. cruzi beta-gal in NIH3T3, GalScreen luminescence, 90 h | inhibition, % at 8.35 µM | hit rate 72% among 5,600 | AID 651739, 2012;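 active = mean replicate inhibition above about 95% and at least 55% of replicates individually reaching it, limit read from the data; inconclusive = only one of the two criteria is met; inactive = neither criterion is met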
# T cruzi growth-3: inhibitors of intracellular T. cruzi replication, confirmation, NIH3T3 host cells, beta-gal parasites, cherry-pick, set 2; shares compounds with T cruzi growth-1; inhibition, % at 2.09 µM; T. cruzi beta-gal in NIH3T3, GalScreen luminescence, 90 h; hit rate 21% among 5,600;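 active = mean inhibition above about 95%, with at least 55% of replicates also reaching it, limit read from the data; inconclusive = meets just one of the two conditions; inactive = meets neither condition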;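 note: plate controls were neutral control median for no effect and positive control median for full effect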
# NIH3T3 tox: cytotoxicity in mouse NIH/3T3 fibroblasts, confirmation, cytotoxicity control for T. cruzi proliferation inhibitor project, cell-based, cherry-pick, single point. shares compounds with T cruzi growth-1. NIH/3T3 viability, CellTiter-Glo ATP luminescence, 90 h. hit rate 14% among 5,600. cytotoxicity (signal decrease), % at 8.35 µM;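 active = mean signal decrease across replicates above about 35% based on untreated-well scatter, with enough replicates individually passing, limit read from the data; inconclusive = no rule stated though some were filed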;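 note: 0% = median of neutral control wells and 100% = median of positive control wells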
# 3T3 cytotox 2: NIH/3T3 fibroblast cytotoxicity, confirmation, cytotoxicity control, cell-based, cherry-pick, single point, set 2; inhibition, % at 24.9 µM; NIH/3T3 viability, CellTiter-Glo ATP luminescence, 90 h; hit rate 56% among 5,600; shares compounds with T cruzi growth-1; AID 651744, 2012;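 active = mean loss of cell viability signal at or above a set limit, and enough replicates individually reaching it; inconclusive = meets only the mean limit or only the replicate share; inactive = meets neither condition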;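 note: 0% = median of neutral control wells and 100% = median of positive control wells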
# The depositor's hits bear a star; ? = inconclusive; . = no result shown; ! = repeats disagree.
SMILES,Pf Dd2 inh,C diff growth,T cruzi growth-1,T cruzi growth-2,T cruzi growth-3,NIH3T3 tox,3T3 cytotox 2
C[C@H]1CN([C@@H](C)CO)C(=O)c2ccccc2-c2ccccc2CO[C@H]1CN(C)S(=O)(=O)c1ccc(C(F)(F)F)cc1,-81.1*,3.1,107.7*,105.3*,55.0,14.1,5.1
C[C@@H]1CN([C@@H](C)CO)C(=O)c2c(c3ccccc3n2C)-c2ccccc2CO[C@@H]1CN(C)Cc1ccncc1,-56.1,.,-10.1,.,.,.,.
Cc1ccc(S(=O)(=O)N[C@H]2C=C[C@H](CC(=O)N3CCC(Cc4ccccc4)CC3)O[C@H]2CO)cc1,-19.3,.,124.9*,102.8*,-4.5,-1.4,8.5
O=C(Nc1cccc(F)c1)N1CC(=O)N2[C@H](CO)[C@H](c3ccc(C#CC4CC4)cc3)[C@H]2C1,1.8,-13.9,.,.,.,.,.
CCCC#Cc1ccc([C@H]2[C@H](CO)N3CCCCN(Cc4cncnc4)C[C@@H]23)cc1,-0.8,0.1,55.2,.,.,.,.
COc1ccc(S(=O)(=O)N2CCCCN3[C@H](CO)[C@@H](c4ccc(C#CC5CC5)cc4)[C@@H]3C2)cc1,1.5,-5.0,117.0*,108.6*,87.6,18.7,55.3*
C[C@@H]1CCCCO[C@H](CN(C)S(C)(=O)=O)[C@@H](C)CN([C@H](C)CO)C(=O)c2cc(NC(=O)Nc3cccc4ccccc34)ccc2O1,15.5,6.6,51.2,.,.,.,.
O=C(c1ccccc1)N1CC[C@H]2[C@H](CO)Nc3ccc(C#Cc4cccc(F)c4)cc3[C@H]21,-34.0,41.7,121.6*,112.3*,79.0,9.5,38.5*
N#C[C@H]1[C@H](c2ccccc2-c2ccccc2)[C@H](CO)N1C(=O)NC1CCCCC1,-8.7,-7.4,.,.,.,.,.
C[C@H](CO)N1C[C@H](C)[C@H](CN(C)Cc2ccccc2)OCc2cnnn2CCCC1=O,16.8,2.8,10.1,.,.,.,.
CN(C)CC#Cc1ccc([C@H]2[C@@H](CO)N(C(=O)C3CC3)[C@H]2C#N)cc1,33.4,-13.2,19.9,.,.,.,.
CC=Cc1ccc2n(c1=O)C[C@H]1[C@H](CO)[C@@H](C(=O)NCCOC)[C@@H]2N1Cc1ccccc1OC (mixture of isomers),8.0,-4.5,.,.,.,.,.
COc1cccc(S(=O)(=O)Nc2ccc3c(c2)C(=O)N(C)C[C@@H](OC)[C@@H](C)CN(C(=O)Cc2cccnc2)[C@H](C)CO3)c1,-5.8,.,.,.,.,.,.
C[C@H](CO)N1C[C@H](C)[C@@H](CN(C)S(=O)(=O)c2ccc(Cl)cc2)OCCCC[C@H](C)Oc2ccc(NC(=O)NC3CCCCC3)cc2C1=O,.,-1.3,105.6*,108.7*,74.6,-10.2,-0.4
C[C@H]1CN([C@@H](C)CO)S(=O)(=O)c2ccc(/C=C/c3ccccc3)cc2O[C@@H]1CN(C)Cc1cncnc1,-67.5,5.9,122.2*,100.5*,104.1*,68.7*,97.4*
CC(C)CC#Cc1cnc2c(c1)C(=O)N([C@H](C)CO)C[C@H](C)[C@@H](CN(C)C(=O)c1ccccc1F)O2,-8.7,-7.7,28.9,.,.,.,.
COc1ccc(C(=O)N2C[C@@H]3[C@H](c4ccccc42)[C@@H](CO)N3C(=O)NC(C)C)cc1,-5.1,4.5,10.4,.,.,.,.
C[C@@H]1CCCCO[C@H](CN(C)C(=O)C2CCCCC2)[C@@H](C)CN([C@H](C)CO)C(=O)c2cc(NC(=O)Nc3ccccc3)ccc2O1,-46.2,5.0,72.3,.,.,.,.

# Screens deposited in PubChem by Broad Institute.
